Bioassay records (PubChem BioAssay)
Only a selection was taken, and hits are over-represented in it overall.
TTR transcr act: activators of transthyretin transcription; hit rate 1.3% among 92,000; AID 1117267; activation, % at 16.7 µM; SH-SY5Y TTR promoter Gaussia luciferase, luminescence; 100% = recombinant luciferase protein wells;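 active means activation above the mean of all tested compounds plus 3 SD, cut at about 9.5% in these data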;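 further: cells exposed to compounds for one day before reading; 0% = median of all test compound wells on the plate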
HuH7 TTR inh: decreases TTR transcription in HuH7 cells in activator counter-screen | hit rate 4% among 1,100 | AID 1117279 | inhibition, % at 16.7 µM | shares compounds with TTR transcr act | HuH7 TTR promoter-Gaussia luciferase reporter, luminescence;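 active means average inhibition above the solvent-only control wells' mean plus 3 SD, cut at about 15% in these data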;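 further: 0% = cells with DMSO only and 100% = cells with inhibitor control FD; inhibitors lower well luminescence so higher value means more inhibition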
TTR act confirm: confirmation of human transthyretin transcription activators; shares compounds with TTR transcr act; SHSY5Y TTR promoter Gaussia luciferase, luminescence; 100% = purified Lucia enzyme wells, no cells; activation, % at 16.7 µM; 1,100 tested, under 10 active; AID 1117280;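 active means mean activation above a set limit taken from the earlier primary screen, cut at about 11% in these data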;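 further: 0% = DMSO-treated cells and 100% = recombinant Lucia luciferase without cells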
* hit, by the source's call.

What do the screens show for `Cc1csc(NC(=O)CCc2c(C)nc3cc(-c4ccc(Cl)cc4)nn3c2C)n1`?
TTR transcr act: 1

What do the screens show for `COc1ccc(C(=O)N2CCN(c3nc4cc(C)cc(C)c4cc3C#N)CC2)cc1`?
TTR transcr act: 0

What do the screens show for `COc1ccc(N(C(C)C(=O)N/N=C/c2cccnc2)S(C)(=O)=O)cc1` (stereo not drawn)?
TTR transcr act: -1

Results for COC(=O)[C@]12C[C@H](CC(=O)N3CCC(c4ccccc4)CC3)C(=O)N(Cc3cccc4ccccc34)C1=C[C@H](C(C)C)O[C@@H]2C1CC1 ?
TTR transcr act: -1

What do the screens show for `CC1CCCCN1c1nnc(NC(=O)Cn2c(=O)oc3ccccc32)s1` (stereo not drawn)?
TTR transcr act: 19*; HuH7 TTR inh: -16; TTR act confirm: -1

What do the screens show for `COC(=O)c1cccc(COC(=O)c2cccnc2SC)c1`?
TTR transcr act: 12*; HuH7 TTR inh: -3; TTR act confirm: 0

What do the screens show for `CC(C)(C)OC(=O)N[C@H]1C=C[C@@H](CC(=O)OCC(F)(F)F)C1`?
TTR transcr act: 1

How did O=C(NCCc1ccccc1)OCc1cn(-c2ccccc2Cl)nn1 do in these assays?
TTR transcr act: -2

Results for O=C(CN1C(=O)NC2(CCCC2)C1=O)NC(c1ccccc1)c1ccccc1 ?
TTR transcr act: -1

How did COC(=O)c1cc(S(=O)(=O)NCc2ccc(Br)cc2)c[nH]1 do in these assays?
TTR transcr act: 0

How did COc1ccccc1CNC1CCC12CCC(c1ccccc1)CC2 (stereo not drawn) do in these assays?
TTR transcr act: 0

What do the screens show for `Cc1ccc(NC(=O)CSc2nnc(NC(=O)c3ccco3)s2)cc1`?
TTR transcr act: -2

Results for COc1cc(C2NC(=O)NC(C)=C2C(=O)OC2CCCC(C)C2)cc(Br)c1O (stereo not drawn) ?
TTR transcr act: 11*; HuH7 TTR inh: -12; TTR act confirm: -1

What do the screens show for `CCN(CC)c1ccc(N=Cc2ccc([N+](=O)[O-])o2)cc1`?
TTR transcr act: 17*; HuH7 TTR inh: -2; TTR act confirm: 0

How did COc1cc(F)c(S(=O)(=O)N2CCCN(S(=O)(=O)c3cccc(N)c3)CC2)c(F)c1 do in these assays?
TTR transcr act: 1

What do the screens show for `O=C(CCN1C(=O)c2ccccc2C1=O)Nc1nc2ccccc2s1`?
TTR transcr act: -1

How did Cc1cccc(NS(=O)(=O)c2ccc3c(c2)CCC(=O)N3)c1 do in these assays?
TTR transcr act: 2

How did CCOC(=O)[C@@]12CCC3=C1N(CCC3)C(=O)[C@H](CC(=O)NCCCOC)C2 do in these assays?
TTR transcr act: 0

What do the screens show for `CN(C)c1cccc(-c2ccnc(N3CCC(C(N)=O)CC3)n2)c1`?
TTR transcr act: -2

How did CSc1ccccc1NC(=O)CN(C)CC(=O)Nc1ccc(Cl)cc1F do in these assays?
TTR transcr act: -1

How did N#Cc1c(-c2cccc(Cl)c2)[nH]c(=S)[nH]c1=O do in these assays?
TTR transcr act: 2

What do the screens show for `COc1ccc(C(=O)CSc2ccc(-c3ccccc3)nn2)cc1`?
TTR transcr act: 0

What do the screens show for `O=C(NCc1ccccn1)[C@@H]1CCCN1C(=O)[C@@H]1CCCN1C(=O)c1cccs1`?
TTR transcr act: 3

How did Cc1cc(NC(=O)CSc2nc3cc(C(=O)NCCCOC(C)C)ccc3c(=O)n2Cc2ccco2)no1 do in these assays?
TTR transcr act: 9

Results for C/C=C(/CCC1NCCc2c1[nH]c1ccccc21)[Si](C)(C)C (stereo not drawn) ?
TTR transcr act: 0

How did NC(=O)CC(NC(=O)Cc1ccc(Cl)cc1)c1ccc(NC2CCCCCC2)c([N+](=O)[O-])c1 (stereo not drawn) do in these assays?
TTR transcr act: -2

How did C[C@@H]1CCN(C2CC2)S(=O)(=O)c2ccc(N3CCC[C@H]3CO)cc2O1 do in these assays?
TTR transcr act: 0

How did CSc1ncccc1C(=O)Nc1ccc2c(c1)OCCO2 do in these assays?
TTR transcr act: 1

How did Cc1cccc(-n2c(SCC(=O)N3CCN(c4ccccn4)CC3)nnc2N2CCOCC2)c1 do in these assays?
TTR transcr act: 0

Results for Cc1cnc(NC(=O)CCCc2nc3ccccc3s2)s1 ?
TTR transcr act: 13*; HuH7 TTR inh: 16*; TTR act confirm: 1

Results for COCCCNC(=O)C[C@@H]1C[C@@]2(C(=O)OC)CCCCC=C2N(CCc2ccc(OC)c(OC)c2)C1=O ?
TTR transcr act: 36*; HuH7 TTR inh: -5; TTR act confirm: 1

Results for C[C@@H]1Cc2cc(O)cc(O)c2C(=O)O1 ?
TTR transcr act: 0

Results for O=c1c2cc3cc4c(cc3nc2ncn1CCc1ccccc1)OCO4 ?
TTR transcr act: 0

What do the screens show for `C[C@H]1[C@@H](OC(=O)NCc2cccs2)CC[C@@]23CCCN2C(=O)CCC[C@@H]13`?
TTR transcr act: 1

Results for COc1cc(NC(=O)c2ccc3c(c2)OCO3)ccc1NC(=O)C(C)C ?
TTR transcr act: 21*

Results for CS/C(=C\[N+](=O)[O-])Nc1ccc(OC(F)(F)F)cc1 ?
TTR transcr act: -2

What do the screens show for `O=c1cc(O)c2sc(Nc3ccc(Cl)c(F)c3)nc2[nH]1`?
TTR transcr act: 9.9*; HuH7 TTR inh: 17*; TTR act confirm: -1

How did COc1cc(S(=O)(=O)N2CCC(c3nc4ccccc4s3)CC2)ccc1S(=O)(=O)NC1CCCC1 do in these assays?
TTR transcr act: 0

Results for COc1cccc(C(=O)n2ccc3ccc(-c4ccc5ccn(C(=O)c6cccc(OC)c6)c5c4)cc32)c1 ?
TTR transcr act: 0

How did N#Cc1ccc(NC(=O)OC2CC3CC2[C@H]2CCCCN2[C@H]3Cc2ccccc2)cc1 (stereo partly drawn) do in these assays?
TTR transcr act: 0

Results for COC(=O)[C@]12C[C@H](CC(=O)N3CCN(C(=O)C4CC4)CC3)C(=O)N(Cc3ccc(Cl)cc3Cl)C1=C[C@H](C1CCCC1)O[C@@H]2C ?
TTR transcr act: 2

How did O=C(COc1ncnc2ccccc12)Nc1cc([N+](=O)[O-])ccc1Cl do in these assays?
TTR transcr act: 38*; HuH7 TTR inh: -4; TTR act confirm: 0

Results for COc1ccc(CN2CCNC(=O)C2CC(=O)NC2CCCCCC2)c(F)c1 (stereo not drawn) ?
TTR transcr act: -1

Results for Cn1cnc2nc[nH]c2c1=O ?
TTR transcr act: 0

What do the screens show for `COc1ccc(S[C@]2(C(=O)N3CCOCC3)CC(=O)N[C@@H]2c2ccc(OC)cc2)cc1`?
TTR transcr act: -2

Results for CCN(CC)C(=O)Cn1cc(C(=O)C(=O)NCc2ccccn2)c2ccccc21 ?
TTR transcr act: -1

How did Cc1cc(C(=O)N2CCOCC2)n(-c2ccccc2)n1 do in these assays?
TTR transcr act: 0

How did Cc1ccc(NCN2C(=O)C3CC=C(Cl)CC3C2=O)cc1 (stereo not drawn) do in these assays?
TTR transcr act: 0

What do the screens show for `CCNC(=O)Nc1ccc2c(c1)C(=O)N(C)[C@H]1CC[C@@H](CC(=O)NCCN3CCCC3)O[C@@H]1CO2`?
TTR transcr act: 2

What do the screens show for `COc1ccc(C(=O)C(C)C(C)=O)c(OCc2ccccc2)c1OC` (stereo not drawn)?
TTR transcr act: 14*; HuH7 TTR inh: -20; TTR act confirm: -1

What do the screens show for `COc1ccc(-c2cc(=O)c3c(OC)c(OC)c(OC)c(OC)c3o2)cc1`?
TTR transcr act: -3
